40 compounds from PubChem BioAssay AID493185 (National Center for Advancing Translational Sciences (NCATS), 2011) can be followed below.

Calls of active or inactive are those of the source. Entries that show only a call come without a potency. Calls follow the shape of the dose curve; as a rule, active = well fitted activation curve with a large enough effect; inconclusive = small, poorly fitted or top-dose-only effect; inactive = no such curve, though single readings can be large or run the other way.
Potency is read from the fitted curve at half-maximal effect.

A short description of this test: Counterscreen for Identifying a Potential Treatment of Ataxia-Telangiectasia: Hit Validation. Particulars: cell-free AlphaLISA/AlphaScreen artifact counterscreen, PBS only, no cells; series mostly up to 76.9 µM. Put shortly: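 Cell-free AlphaLISA counterscreen: compounds (up to 76.7 uM final) in PBS with detection mix of anti-pKAP1 and anti-KAP1 antibodies on donor/acceptor beads plus lysis buffer, incubated 6 hr at 25C before AlphaScreen read.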
(In general: The purpose of a counterscreen is to sort out artefacts and off-target activity.)
Turning to `COc1ccccc1NC(=O)C1CCCN(S(=O)(=O)c2ccc(-n3cnnn3)cc2)C1` (stereo not given), the Potency entry is “inactive”. Take `O=C(CNCc1cccs1)Nc1ccc(OC(F)(F)F)cc1`: the Potency result is “inactive”. In the case of `COC1=C(N)C(=O)c2nc(-c3nc(C(=O)O)c(C)c(-c4ccc(OC)c(OC)c4O)c3N)ccc2C1=O`, the Potency entry is “inactive”. Consider `CCCCN(c1nc2ccccc2nc1Cl)S(=O)(=O)c1ccc(C)cc1`, for which the Potency entry was “inactive”. Consider `C=CCSc1nc2ccccc2n1C(=O)/C=C/c1cc(OC)c(OC)c(OC)c1`, for which the Potency result was “inactive”. In the case of `COc1cc(/C=C2\CCOC2=O)cc(OC)c1OC` it was “inactive”; in that of `O=C1C(Cl)=C(Nc2ccc3cn[nH]c3c2)C(=O)c2ccccc21`, “inactive”. In the case of `COc1ccc(CCn2c(S)nc3ccccc3c2=O)cc1` it was “inactive”; in that of `COc1ccc(C2NC(=S)NC3=C2N2CCC3CC2)cc1` (stereo not given), “inactive”; in that of `COc1ccc(-n2c(C)cc(=O)[nH]c2=O)cc1`, “inactive”. Under `Cc1nc(SCC(=O)Nc2cc(C(N)=O)cc(C(N)=O)c2)c2c(C)c(C)sc2n1` stands 51.9 µM (active); under `COc1ccc2c(c1)cc(C(=O)N[C@H](C(=O)N1CCC(C(=O)O)CC1)C(C)C)n2C`, “inactive”. Regarding `COc1ccc(OC)c(C2CC(c3ccccc3)=NN2C(=S)Nc2ccccc2)c1` (stereo not given), the Potency result is “inactive”.

With `Cc1ccc(C(=O)Nc2sc3c(c2C(=O)O)CCCCC3)o1`, the Potency result is “inactive”. In the case of `COc1cc(CCC(=O)OCC(=O)N2CCc3ccccc32)cc(OC)c1OC` it was “inactive”; in that of `CCOC(=O)c1c(CSc2ccsc2)n(C)c2cc(Br)c(O)c(CN(C)C)c12`, “inactive”. `COc1ccc(C(=O)N2CCCC2(C#N)c2ccccc2)cc1[N+](=O)[O-]` (stereo not given): the Potency result is “inactive”. Consider `Cc1nn(C)c(Cl)c1CN1CCN(C2CCCC2)C(CCO)C1` (stereo not given), for which the Potency entry is “inactive”.

As for `O=C(Nc1ccc(N2CCCC2)cc1)c1ccc(Cl)cc1Cl`, the Potency entry is “inactive”. In the case of `O=C(O)c1ccc(/C=C/c2nc3ccccc3c(=O)[nH]2)cc1`, the Potency result is “inactive”. On to `Cc1oc2ccc(OCc3ccc(Br)cc3)cc2c1C(=O)O`, for which the Potency result was “inactive”. With `CCOc1cccc(C(=O)Nc2ccccc2N2CCN(C(=O)C(C)C)CC2)c1`, the Potency entry was “inactive”. In the case of `COc1cccc(C2C(C(N)=O)=C(C)Nc3nc(CCCO)nn32)c1` (stereo not given), the Potency entry is “inactive”.

For `CCCCC(=O)NC(c1ccco1)c1c(O)ccc2ccccc12` (stereo not given), the Potency result was “inactive”. Consider `Cc1cc(C)c2c(Cn3ccnc3)cc(=O)oc2c1`, for which the Potency entry was “inactive”. As for `CC(C)CC(=O)Nc1c2c(nn1-c1cccc(Cl)c1)CS(=O)C2` (stereo not given), the Potency result is “inactive”. In the case of `CC(C)CNS(=O)(=O)c1cc(C(=O)O)c(Cl)cc1Cl` it was “inactive”; in that of `O=C(c1ccc(F)cc1)c1ccc(N2CCCCC2)cc1`, “inactive”; in that of `CCc1ccc(C2c3[nH]c4ccccc4c3CCN2C(=O)c2cc[n+]([O-])cc2)cc1` (stereo not given), “inactive”. In the case of `S=c1[nH]nc(C2CCCCC2)n1/N=C/c1ccc(Br)cc1` it was “inactive”.

`Cc1ccc(C(=O)N/C(=C\c2ccco2)C(=O)NC2CCS(=O)(=O)C2)cc1` (stereo not given): the Potency result is “inactive”. In the case of `CCOC(=O)N1CCN(C(=O)CCc2nc3sc4c(c3c(=O)[nH]2)CCCC4)CC1` it was “inactive”; in that of `COc1cccc(CN(C)CC(=O)NCc2ccc(F)cc2)c1OC`, “inactive”; in that of `CN(C)S(=O)(=O)c1ccc(NC(=O)c2ccc([N+](=O)[O-])cc2)cc1`, “inactive”.

For the compound `CN(C)c1ccc2nc3ccc(=[N+](C)C)cc-3sc2c1`, the Potency was 11.6 µM (active).

For the compound `COc1cc(CCC(C)NCc2ccccc2)ccc1O` (stereo not given), the Potency entry is “inactive”. Under `C=CCN1C(=O)/C(=C/C(=O)OC)S/C1=N\NC(=O)c1ccccc1` stands “inactive”.

As for `CCC12CN(C(=O)c3ccc([N+](=O)[O-])cc3)CC(CC)(CN(C(=O)c3ccc([N+](=O)[O-])cc3)C1)C2=O`, the Potency result is “inactive”.

For the compound `COc1ccccc1OC(=O)Nc1ccc(Cl)cc1`, the Potency was 6.54 µM (active). As to `O=C(c1nn2c(C(F)(F)F)cc(-c3ccc(F)cc3)nc2c1Cl)N1CCOCC1`, the Potency result is “inactive”.
